Source: PubChem BioAssay AID1159580 (chemical genetic matrix, 2015)
About 2,000 (36%) of roughly 5,500 compounds were called active. Another 18% or so got no clear call; they are omitted. Cut-off read from the data, not from the text of the source: active = normalized growth mostly below about 0.91 (no sharp cut-off); inconclusive = no clear call, values can overlap the other calls; inactive = mostly above about 0.92. Some of the results follow.

Assay: chemical genetic growth profiling, strain panel (AID 1159580);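 note: tested at 20 µM; growth read once vehicle control cultures reached saturation at 30 °C; 1 = growth at the plate median or of vehicle wells; lower values mean less growth of the strain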
Conditions: growth OD

Measured: normalized growth

O=[N+]([O-])c1cc([As](=O)(O)O)ccc1O
active: S. cerevisiae deletion strains, locus YKL085W, strain MDH1 (second series), hits give low values 0.484 | S. cerevisiae deletion strains, locus YKL085W, strain MDH1, hits give low values 0.484 | S. cerevisiae deletion strains, locus YKR001C, strain vps1, hits give low values 0.232 | S. cerevisiae deletion strains, locus YLR102C, strain apc9, hits give low values 0.243 | S. cerevisiae deletion strains, locus YLR268W, strain sec22, hits give low values 0.12 | S. cerevisiae deletion strains, locus YLR371W, strain rom2, hits give low values 0.152 | S. cerevisiae deletion strains, locus YLR418C, strain cdc73, hits give low values 0.146 | S. cerevisiae deletion strains, locus YML124C, strain tub3, hits give low values 0.329 | S. cerevisiae deletion strains, locus YMR078C, strain ctf18, hits give low values 0.548 | S. cerevisiae deletion strains, locus YMR223W, strain ubp8, hits give low values 0.129 | S. cerevisiae deletion strains, locus YNL271C, strain bni1, hits give low values 0.532 | S. cerevisiae deletion strains, locus YNL298W, strain CLA4, hits give low values 0.877 | S. cerevisiae deletion strains, locus YNL307C, strain MCK1, hits give low values 0.0701 | S. cerevisiae deletion strains, locus YOR136W, strain idh2, hits give low values 0.147 | S. cerevisiae deletion strains, locus YOR184W, strain ser1, hits give low values 0.0809 | S. cerevisiae deletion strains, locus YOR316C, strain cot1, hits give low values 0.171 | S. cerevisiae deletion strains, locus YPR119W, strain clb2, hits give low values 0.288 | S. cerevisiae deletion strains, locus YPR163C, strain tif3, hits give low values 0.0934 | S. cerevisiae deletion strains, locus YPR167C, strain met16, hits give low values 0.152 | S. cerevisiae deletion strains, strain wtn01, hits give low values 0.0828
inactive: S. cerevisiae deletion strains, locus YJR075W, strain HOC1, hits give low values 1 | S. cerevisiae deletion strains, locus YKL009W, strain mrt4, hits give low values 0.986 | S. cerevisiae deletion strains, locus YKL068W, hits give low values 0.96 | S. cerevisiae deletion strains, locus YKL160W, strain elf1, hits give low values 0.959 | S. cerevisiae deletion strains, locus YKL190W, strain CNB1, hits give low values 0.983 | S. cerevisiae deletion strains, locus YKR091W, strain srl3, hits give low values 0.975 | S. cerevisiae deletion strains, locus YLL001W, strain dnm1, hits give low values 0.936 | S. cerevisiae deletion strains, locus YLL026W, hits give low values 0.97 | S. cerevisiae deletion strains, locus YLL041C, strain sdh2, hits give low values 0.965 | S. cerevisiae deletion strains, locus YLR027C, strain aat2, hits give low values 0.97 | S. cerevisiae deletion strains, locus YLR039C, strain RIC1, hits give low values 1.01 | S. cerevisiae deletion strains, locus YLR058C, strain SHM2, hits give low values 0.998 | S. cerevisiae deletion strains, locus YLR113W, strain HOG1, hits give low values 1.02 | S. cerevisiae deletion strains, locus YLR221C, strain rsa3, hits give low values 1 | S. cerevisiae deletion strains, locus YLR258W, strain gsy2, hits give low values 0.975 | S. cerevisiae deletion strains, locus YLR262C, strain YPT6 (second series), hits give low values 0.948 | S. cerevisiae deletion strains, locus YLR262C, strain YPT6, hits give low values 1.02 | S. cerevisiae deletion strains, locus YLR320W, strain mms22, hits give low values 0.984 | S. cerevisiae deletion strains, locus YLR330W, strain CHS5, hits give low values 0.988 | S. cerevisiae deletion strains, locus YLR342W, strain FKS1 (second series), hits give low values 1.07 | S. cerevisiae deletion strains, locus YLR342W, strain FKS1, hits give low values 0.978 | S. cerevisiae deletion strains, locus YLR357W, strain rsc2, hits give low values 0.92 | S. cerevisiae deletion strains, locus YLR370C, strain arc18, hits give low values 0.957 | S. cerevisiae deletion strains, locus YLR384C, strain iki3, hits give low values 0.938 | S. cerevisiae deletion strains, locus YML016C, strain PPZ1, hits give low values 0.988 | S. cerevisiae deletion strains, locus YML032C, strain rad52, hits give low values 0.929 | S. cerevisiae deletion strains, locus YML120C, strain ndi1, hits give low values 0.969 | S. cerevisiae deletion strains, locus YMR058W, strain fet3, hits give low values 0.977 | S. cerevisiae deletion strains, locus YMR125W, strain sto1, hits give low values 0.943 | S. cerevisiae deletion strains, locus YMR129W, hits give low values 0.981 | S. cerevisiae deletion strains, locus YMR205C, strain PFK2, hits give low values 0.983 | S. cerevisiae deletion strains, locus YMR231W, strain pep5, hits give low values 0.951 | S. cerevisiae deletion strains, locus YMR263W, strain SAP30, hits give low values 0.99 | S. cerevisiae deletion strains, locus YMR307W, strain GAS1, hits give low values 1.05 | S. cerevisiae deletion strains, locus YNL067W, strain RPL9B, hits give low values 0.991 | S. cerevisiae deletion strains, locus YNL071W, strain lat1, hits give low values 0.973 | S. cerevisiae deletion strains, locus YNL128W, strain TEP1, hits give low values 0.976 | S. cerevisiae deletion strains, locus YNL153C, strain GIM3, hits give low values 0.958 | S. cerevisiae deletion strains, locus YNL183C, strain NPR1, hits give low values 0.971 | S. cerevisiae deletion strains, locus YNL209W, strain ssb2, hits give low values 0.974 | S. cerevisiae deletion strains, locus YNL233W, strain BNI4, hits give low values 1.01 | S. cerevisiae deletion strains, locus YNL248C, strain rpa49, hits give low values 0.918 | S. cerevisiae deletion strains, locus YNL250W, strain rad50, hits give low values 0.93 | S. cerevisiae deletion strains, locus YNL322C, strain KRE1 (second series), hits give low values 0.974 | S. cerevisiae deletion strains, locus YNL322C, strain KRE1, hits give low values 0.991 | S. cerevisiae deletion strains, locus YNR049C, strain mso1, hits give low values 0.945 | S. cerevisiae deletion strains, locus YNR052C, strain pop2, hits give low values 1.03 | S. cerevisiae deletion strains, locus YOL006C, strain TOP1, hits give low values 1.06 | S. cerevisiae deletion strains, locus YOL012C, strain htz1 0.214 | S. cerevisiae deletion strains, locus YOL147C, strain pex11, hits give low values 0.987 | S. cerevisiae deletion strains, locus YOR001W, strain rrp6, hits give low values 0.965 | S. cerevisiae deletion strains, locus YOR061W, strain CKA2, hits give low values 0.991 | S. cerevisiae deletion strains, locus YOR069W, strain VPS5, hits give low values 0.989 | S. cerevisiae deletion strains, locus YOR070C, strain gyp1, hits give low values 0.965 | S. cerevisiae deletion strains, locus YOR080W, strain dia2, hits give low values 0.961 | S. cerevisiae deletion strains, locus YOR083W, strain WHI5, hits give low values 0.975 | S. cerevisiae deletion strains, locus YOR106W, strain vam3, hits give low values 0.96 | S. cerevisiae deletion strains, locus YOR144C, strain elg1, hits give low values 0.996 | S. cerevisiae deletion strains, locus YOR231W, strain MKK1, hits give low values 1.03 | S. cerevisiae deletion strains, locus YOR265W, strain rbl2, hits give low values 0.968 | S. cerevisiae deletion strains, locus YOR270C, strain vph1, hits give low values 0.952 | S. cerevisiae deletion strains, locus YOR290C, strain snf2, hits give low values 0.993 | S. cerevisiae deletion strains, locus YPL051W, strain arl3, hits give low values 0.967 | S. cerevisiae deletion strains, locus YPL055C, strain LGE1, hits give low values 0.946 | S. cerevisiae deletion strains, locus YPL078C, strain atp4, hits give low values 0.951 | S. cerevisiae deletion strains, locus YPL106C, strain sse1, hits give low values 0.982 | S. cerevisiae deletion strains, locus YPL240C, strain hsp82, hits give low values 0.949 | S. cerevisiae deletion strains, locus YPL241C, strain CIN2, hits give low values 0.995 | S. cerevisiae deletion strains, locus YPL256C, strain CLN2, hits give low values 1.08 | S. cerevisiae deletion strains, locus YPR141C, strain kar3, hits give low values 1 | S. cerevisiae strains, strain wild type, hits give low values 0.997
